FMDV inh: High Throughput Screening for Foot and Mouth Disease Virus Antivirals; FMDV antiviral cell-based qHTS; Potency, µM (titrated, usually from 57.9 µM), inactives show top-dose activity change, negative = inhibition, usual class: inhibitors; 1.2% of 410,000 active; AID 1159524, 2015; calls by dose curve; tested in HEK293T cells; note: read-out not given here; potency is the fitted concentration of half-maximal effect; nearly all actives have a fitted effect of over 45% in size
HCMV antiviral: qHTS Assay for inhibitors of the human cytomegalovirus (HCMV) | HFF cells, HCMV-luciferase reporter, 72 h; active compounds read low | activity change, negative = inhibition, % at 57.5 µM | 4.5% of 410,000 active | AID 1259415, 2018; in the data active = activity change below about -60%; inconclusive = no clear call, values can overlap the other calls; inactive = above about -39%
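Luciferase read-out from HCMV-luciferase-infected HFFs (MOI 1 PFU/cell) 72 h post infection at 37C; compounds added after 16 h cell attachment; activity normalized between buffer-only basal and Salinomycin (10uM) inhibitor controls.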
LASV entry inh: qHTS for Inhibitors of binding or entry into cells for Lassa Virus. Lassa virus pseudotype entry inhibition, cell reporter. Potency, µM (highest dose often 37.9 µM), inactives show top-dose activity change, negative = inhibition, usual class: inhibitors. 1.2% of 300,000 active; calls by dose curve; tested in HEK293 cells; note: potency is the fitted concentration of half-maximal effect; nearly all actives have a fitted effect of over 50% in size
Giardia FBPA inh: qHTS Assay for Inhibitors of Fructose-1,6-bisphosphate Aldolase from Giardia Lamblia; purified Giardia FBPA; Potency, µM (doses to about 59.6 µM), without a hit: at the top dose activity, negative = inhibition, hits mostly inhibitors; 0.71% of 290,000 active; AID 2451, 2010; note: potency is the fitted concentration of half-maximal effect; nearly all actives have a fitted effect of over 55% in size
Target sequence (A8B2U2 whole entry, looked up): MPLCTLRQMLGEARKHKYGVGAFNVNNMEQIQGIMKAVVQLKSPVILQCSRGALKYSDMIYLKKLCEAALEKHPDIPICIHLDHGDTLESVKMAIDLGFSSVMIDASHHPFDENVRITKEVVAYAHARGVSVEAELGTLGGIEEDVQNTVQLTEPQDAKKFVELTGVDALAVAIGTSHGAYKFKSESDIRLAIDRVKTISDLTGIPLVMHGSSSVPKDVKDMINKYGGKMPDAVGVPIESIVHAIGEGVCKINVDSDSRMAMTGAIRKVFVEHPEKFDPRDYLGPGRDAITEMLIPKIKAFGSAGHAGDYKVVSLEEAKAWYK
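Giardia FBPA (40 nM reagent) was preincubated 10 min at RT with compound (up to 57.5 uM final), then substrate plus GAPDH/TPI/NAD/arsenate coupling system with diaphorase/resazurin was added; resorufin fluorescence (525/598 nm) was read after 20 min.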
MARV entry inh: qHTS for inhibitors of binding or entry into cells for Marburg Virus; AID 540276, 2011; Potency, µM (series often up to 37.8 µM), for the others: top-dose activity change, negative = inhibition, hits mostly inhibitors; 1.8% of 300,000 active; Marburg virus pseudotyped entry inhibition, cell reporter; calls by dose curve; tested in HEK293 cells; note: potency is the fitted concentration of half-maximal effect
HCV inh: qHTS Assay for Inhibitors of Hepatitis C Virus (HCV) | 3.4% of 340,000 active | Potency, µM (highest dose often 41.8 µM), for the others: at the top dose activity change, negative = inhibition, hits mostly inhibitors | Huh7.5.1 HCVcc-Cre infection, luciferase reporter, 44 h; note: potency is the fitted concentration of half-maximal effect
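Antiviral activity was scored by luciferase reporter output from cells infected with HCVcc-Cre (~0.5 moi) in presence of compound, 44 h infection period, cells seeded 1,000/well 4 h prior.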
* = called active by the depositor; u = inconclusive; x = no result shown; [ ] = dose if it differs, or a comment. In the library only some 8.3% were active in any assay of this set; here they are far more common. Unless noted, calls come from the whole dose curve; as a rule, active = well fitted curve in the direction sought with a large enough effect; inconclusive = small, poorly fitted or top-dose-only effect, or another doubt; inactive = no such curve, though single readings can be large; an effect the other way counts as inactive or inconclusive. % is set by controls: 0 for no effect and ±100 for the full control effect.

SMILES	FMDV inh	HCMV antiviral	LASV entry inh	Giardia FBPA inh	MARV entry inh	HCV inh
O=C1NC(=S)SC1=Cc1cccs1	-12%	21	4%[46.1 µM]	x	12%[46.1 µM]	10%
Clc1ccc(COc2ccccc2CNCc2cccnc2)cc1	u	-30	-25%	5%	u	10µM*
Cc1cc(C)cc(N(CC(=O)NCc2ccc3c(c2)OCO3)C(=O)CCC(=O)Nc2ccccn2)c1	u	2	10µM*	1%	u	-9%
Cc1ccc(-c2cc(C(F)(F)F)n3nc(C(=O)Nc4sc5c(c4C#N)CCC(C)C5)cc3n2)cc1 (centres undefined)	-28%	-18	u	x	11%[46.1 µM]	x
COc1ccc(-c2cn[nH]c2-c2ccc(OCc3ccccc3F)cc2O)cc1OC	u	-61*	x	-7%	x	11µM*
Cc1ccc(S(=O)(=O)CCC(=O)N2CCN(c3ccc(Cl)cc3)CC2)cc1	u	-70*	-27%	1%	-12%	u
CC#CCN1c2ccccc2[C@]23C[C@@H](C(=O)OC)N(S(=O)(=O)c4ccc(Br)cc4)C2=NC(C(=O)OC)=C(C(=O)OC)[C@H]13	x	x	x	-1%[12.9 µM]	x	x
CCCCCCN(C(=O)CCCCCN1C(=O)NC(C2CC2)C(C(=O)OCc2ccccc2)=C1C)C(C(=O)NCCCC)c1ccc(OCC(=O)OC)c(C(=O)OC)c1 (centres undefined)	x	x	x	-1%	x	x
CCOc1ccccc1N(CC)C(=O)c1noc2c1COc1ccc(C)cc1-2	-9%	-4	-1%[46.1 µM]	x	x	x
CCCCCCOc1ccc(/C(C)=N/NC2=NCCN2)cc1[N+](=O)[O-]	-11%	u	x	0%	x	32µM*
COc1ccc2c(c1)c(/C=C/c1cc[n+](C)cc1)cn2C	u	-98*	x	u	x	-21%
O=C(Cc1ccccc1)Nc1ccccc1Sc1ccccc1	-6%	-7	2%	3%	-12%	22%
COc1cc(SC)ccc1C(=O)N1CCN(c2ccc(O)cc2)CC1	42%	-14	x	-21%	x	-12%
N#Cc1ccc2c(c1)C[C@]1(c3ccsc3)Oc3c(c(=O)oc4ccc(F)cc34)[C@@H]2O1	x	x	u	x	2%[14.2 µM]	x
COc1ccc(C(=O)OCC(=O)Nc2ccc(OC)c(S(=O)(=O)N3CCCCC3)c2)cc1[N+](=O)[O-]	-16%	1	u	x	4%[46.1 µM]	u
Cc1cc2c(cc1C)CSC(c1ccc3ccccc3c1O)SC2	-15%	15	u	-6%	3.7µM*	-14%
COc1ccc(NC(=O)c2nn(C)c3c2CS(=O)(=O)c2ccccc2-3)cc1Cl	-12%	11	6%[46.1 µM]	x	x	x
C=CC[C@H](CC(=O)N(CCO)Cc1ccccc1)C(=O)NCCOC(=O)[C@@H](CC=C)Cc1ccc(F)cc1	u	16	x	x	x	u
Cc1noc(C)c1S(=O)(=O)N(CC(=O)Nc1ccc(C(F)(F)F)cc1)c1ccc(C(C)C)cc1	u	-8	10%[46.1 µM]	x	u	x
Cc1cc(C(=O)CCl)c(C)n1-c1cccc([N+](=O)[O-])c1	11µM*	-95*	u	1%	10µM*	u
CCOc1ccc(CNC(=O)CSc2nnc(C)c3c(C)n(-c4ccc(Cl)cc4)nc23)cc1	u	-12	6%[46.1 µM]	x	x	x
CN1CCN(c2nc3c(c(=O)n(C)c(=O)n3C)n2Cc2ccccc2)CC1	-15%	-30	x	1%	x	10%
COc1ccc(N2CCN(C(=O)C3CCC(Cn4c(=S)[nH]c5ccccc5c4=O)CC3)CC2)cc1 (centres undefined)	-8%	-81*	-21%	7%	10µM*	1µM*
Cc1cc(C)n(-c2ccc(C(=O)Nc3cc(S(=O)(=O)N(C)C)ccc3Cl)cc2)n1	28µM*	u	u	-14%	u	u
O=C(Nc1cccc(NC(=O)c2ccc(-c3cccc(Br)c3)o2)c1)c1ccco1	x	-14	-27%	-2%	u	3.5µM*
SMILES	FMDV inh	HCMV antiviral	LASV entry inh	Giardia FBPA inh	MARV entry inh	HCV inh
COc1cccc(C(=O)Nc2ccccc2-c2nnc(-c3ccc(C(C)(C)C)cc3)o2)c1	7%	-8	21%[46.1 µM]	x	-6%[46.1 µM]	x
Cc1ccc(/C(N)=N/OC(=O)c2ccco2)cc1	-54%	38	u	2%	u	9%
O=C(NCC1CC1)[C@@H]1[C@@H](CO)[C@@H]2Cn3c(cccc3=O)[C@@H]2N1Cc1cccc(F)c1	x	-4	x	x	x	x
CCSc1ncnc2sc3c(c12)CCC3	-10%	-4	14%	7%	14%	25µM*
Cn1c(=O)n(CCc2ccccc2)c(=O)c2c1nc1n2CCCN1CCc1ccccc1	u	-3	u	-1%	u	u
COc1ccc2c(c1)O[C@@H](c1ccc3c(c1)OCO3)[C@H](OC(=O)N[C@H]1CCCc3ccccc31)C2=O	x	x	x	1%	x	x
Cc1nc2ccn(Cc3ccco3)c(=O)c2cc1C(=O)NCc1ccccc1F	-21%	-64*	u	x	x	x
COc1cccc(NC(=O)C2CCN(Cc3cnn(-c4ccccc4)c3-n3cccc3)CC2)c1	u	-19	u	-5%	u	11µM*
CCN(c1ccc(C)cc1C)S(=O)(=O)c1nnc(NC(=O)C(C)C)s1	-27%	-73*	x	1%	x	-8%
COc1cccc(OCc2cc(=O)n3c(-c4ccccc4)csc3n2)c1	-4%	18	10%[46.1 µM]	x	u	x
CN(C)c1ccc(C=c2c3cc([N+](=O)[O-])ccc3n3c2cc(-c2ccccc2)[n+]3C)cc1	32µM*	-100*	8.9µM*	x	u	u
COc1cc2c(cc1Nc1nc(Nc3ccsc3C(N)=O)c3cc[nH]c3n1)N(C(=O)CN(C)C)CCC2(C)C	x	x	0.5µM*	x	x	x
CCCCC(=O)N1CCN(c2nc3ccc(Br)cc3s2)CC1	-12%	-13	u	x	0%[46.1 µM]	11µM*
CCCn1c(SCC(=O)Nc2cc(Cl)ccc2Cl)n[nH]c1=O	u	13	u	-4%	u	-26%
Cc1cccc(Cn2c(=O)n(CC3CCC(C(=O)N4CCOCC4)CC3)c(=O)c3sccc32)c1 (centres undefined)	u	-28	-18%[46.1 µM]	x	x	x
Cc1cc(=O)n2[nH]c(-c3ccccc3)cc2n1	0%	11	17%	-8%	4%[46.1 µM]	-4%

Bioassay records from PubChem.
